Experiment [1] can be described thus: ATG_GLI_CIS: Attagene CIS-FACTORIAL HepG2 Assay for human Zinc Finger Protein GLI1 (AID 2282945). To be noted: HepG2, Attagene cis-factorial reporter mRNA, GLI element; actives raise or lower the signal. A digest of the protocol: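 Bidirectional curve fits relative to DMSO, using reporter mRNA levels from RT-PCR plus capillary electrophoresis. Cells were HepG2 transiently carrying cis-regulated reporter constructs, harvested 24 h after dosing.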

In experiment [2] the target is Bile acid receptor (Homo sapiens) (UniProt Q96RI1). Kind of experiment: ATG_IR1_CIS: Attagene CIS-FACTORIAL HepG2 Assay for human Nuclear Receptor Subfamily 1 Group H Member 4 (NR1H4), IR1 submotif (AID 2282946). To be noted: IR1 reporter transcription, actives raise or lower the signal. A digest of the protocol: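 HepG2 cells transiently transfected with multiplexed cis-element reporter units read endogenous transcription factor activity. After 24 h compound exposure, reporter mRNA was quantified by RT-PCR, fluorescent labelling, HpaI digestion and capillary electrophoresis; bidirectional fitting versus DMSO baseline.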

Experiment [3] in a line: ATG_GRE_CIS: Attagene CIS-FACTORIAL HepG2 Assay for human Glucocorticoid Response Elements (GRE) (AID 2282947). Particulars: HepG2 GRE cis-reporter, Attagene multiplex mRNA; actives raise or lower the signal. A digest of the protocol:
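Multiplexed cis-reporter mRNA induction, HepG2, 24 h post-dose. RT-PCR, FAM-labelled, HpaI-digested amplicons by CE. Bidirectional fit vs DMSO.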

Experiment [4] is described as follows: ATG_ISRE_CIS: Attagene CIS-FACTORIAL HepG2 Assay for human Interferon Regulatory Factor 1 (IRF1) binding to an Interferon-Stimulated Response Element (ISRE) (AID 2282948). Particulars: HepG2 ISRE cis-reporter (Attagene), mRNA transcription readout; actives raise or lower the signal. A digest of the protocol:
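Endogenous transcription factor activity read as reporter transcript abundance via RT-PCR and capillary electrophoresis. HepG2 cells transiently transfected, 24 h chemical exposure. Gain or loss fitted against DMSO baseline.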

A short description of experiment [5]: ATG_M_32_CIS: Attagene CIS-FACTORIAL HepG2 Assay for M32 Transcription Factor (Internal Marker) (AID 2282949).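 Further: background control marker of the multiplexed CIS panel rather than a real target.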 Particulars: HepG2 Attagene cis-factorial M32 reporter, mRNA; actives raise or lower the signal. A digest of the protocol: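 Using DMSO as baseline, bidirectional curve fits were applied to reporter mRNA signals. These came from transiently transfected HepG2 cells exposed for 24 h, with RNA analysed by RT-PCR, FAM primer extension, HpaI digestion and CE.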

Experiment [6] in a line: ATG_M_06_CIS: Attagene CIS-FACTORIAL HepG2 Assay for M06 Transcription Factor (Internal Marker) (AID 2282950). Particulars: HepG2 Attagene CIS-FACTORIAL M06 internal marker reporter; actives raise or lower the signal. A digest of the protocol: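 One of many multiplexed endpoints: HepG2 reporter mRNA after 24 h dosing, detected by RT-PCR and capillary electrophoresis fluorescence; gain or loss of signal analysed against DMSO.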

Experiment [7] deals with Hypoxia-inducible factor 1-alpha (Homo sapiens) (UniProt Q16665). In words: ATG_HIF1a_CIS: Attagene CIS-FACTORIAL HepG2 Assay for human Hypoxia Inducible Factor 1 (HIF1A) (AID 2282951). To be noted: HepG2 Attagene cis-factorial HIF1a reporter transcription; actives raise or lower the signal. A digest of the protocol: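 After 24 h chemical exposure of reporter-transfected HepG2 cells, reporter cDNA was PCR-amplified, labelled by 6-FAM primer extension (2 min 95 C, 20 s 68 C, 10 min 72 C), HpaI-cut (2 h, 37 C) and analysed by CE.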

Experiment [8] concerns the target Hepatocyte nuclear factor 6 (Homo sapiens) (UniProt Q9UBC0). Kind of experiment: ATG_HNF6_CIS: Attagene CIS-FACTORIAL HepG2 Assay for human Hepatocyte Nuclear Factor 6 (HNF6) (AID 2282952). Particulars: HepG2 Attagene cis-factorial HNF6 reporter transcription; actives raise or lower the signal. A digest of the protocol: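 Using cis-element reporters in HepG2 liver cells, the assay tracks endogenous factor-driven transcription 24 h post-dosing. Signal comes from 6-FAM-labelled, HpaI-digested RT-PCR fragments, with gain or loss scored against DMSO.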

The target in experiment [9] is Heat shock factor protein 1 (Homo sapiens) (UniProt Q00613). In words: ATG_HSE_CIS: Attagene CIS-FACTORIAL HepG2 Assay for human Heat Shock Transcription Factor 1 (HSE) (AID 2282953). Particulars: HepG2 HSE cis-reporter, Attagene RNA transcription; actives raise or lower the signal. A digest of the protocol:
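Using HepG2 with transfected cis-driven reporter constructs, compound effects on endogenous factor activity are scored as reporter mRNA change at 24 h. Detection: RT-PCR, HpaI digestion, capillary electrophoresis; bidirectional fitting to DMSO.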

Experiment [10] can be described thus: ATG_MRE_CIS: Attagene CIS-FACTORIAL HepG2 Assay for human Metal Responsive Element (MRE) (AID 2282954). To be noted: HepG2 MRE cis-reporter transcription, Attagene multiplex; actives raise or lower the signal. A digest of the protocol:
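Multiplexed cis-reporter assay in human HepG2 liver cells, 24 h incubation with test chemical. Reporter transcripts measured by RT-PCR and capillary electrophoresis; values from bidirectional curve fitting versus DMSO.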

Experiment [11] can be described thus: ATG_PBREM_CIS: Attagene CIS-FACTORIAL HepG2 Assay for human Phenobarbital-responsive Enhancer Module (PBREM) (AID 2282955). To be noted: HepG2 PBREM cis-reporter, Attagene multiplexed transcription; actives raise or lower the signal. A digest of the protocol: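 Measures endogenous factor action on a phenobarbital-responsive enhancer module. HepG2 transiently carrying cis reporters, 24 h treatment, mRNA read-out by RT-PCR plus capillary electrophoresis.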

In experiment [12] the target is Paired box protein Pax-6 (Homo sapiens) (UniProt P26367). In words: ATG_Pax6_CIS: Attagene CIS-FACTORIAL HepG2 Assay for human Paired Box 6 (PAX6) (AID 2282956). To be noted: HepG2 CIS-FACTORIAL PAX6 reporter transcription, RNA readout; actives raise or lower the signal. A digest of the protocol: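 Read-out is reporter transcript level, measured by RT-PCR with fluorescent primer extension and capillary electrophoresis after 24 h dosing of transfected HepG2 cells. Activity in either direction fitted relative to DMSO control.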

The nature of experiment [13]: ATG_PXRE_CIS: Attagene CIS-FACTORIAL HepG2 Assay for human Pregnane X Receptor Element (PXRE) (AID 2282957). Particulars: HepG2 Attagene CIS-FACTORIAL PXRE reporter, mRNA; actives raise or lower the signal. A digest of the protocol: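 Using HepG2 transfected with multiple reporter transcription units, endogenous factor-driven transcription was scored as reporter mRNA after 24 h exposure.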

Experiment [14] can be described thus: ATG_PPRE_CIS: Attagene CIS-FACTORIAL HepG2 Assay for human Peroxisome Proliferator-activated Response Element (PPRE) (AID 2282958). Particulars: HepG2 PPRE cis-element reporter, Attagene transcription factor profiling; actives raise or lower the signal. A digest of the protocol: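 PPRE activity in HepG2: transient cis-reporter transfection, 24 h compound incubation, reporter mRNA by RT-PCR and CE fluorescence; gain/loss fitted against DMSO.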

Experiment [15] is described as follows: ATG_RORE_CIS: Attagene CIS-FACTORIAL HepG2 Assay for human RAR-related Orphan Receptor Element (RORE) (AID 2282959). Particulars: HepG2 Attagene cis-factorial RORE reporter, mRNA; actives raise or lower the signal. A digest of the protocol: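 A 24-hour exposure of transfected HepG2 hepatoma cells precedes RNA isolation and reporter RT-PCR. Labeled products are digested with HpaI and resolved by capillary electrophoresis, with gain or loss of signal scored relative to DMSO.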

The nature of experiment [16]: ATG_Sox_CIS: Attagene CIS-FACTORIAL HepG2 Assay for human SRY-box transcription factor (SOX) (AID 2282960). Particulars: HepG2 Attagene cis-factorial SOX reporter, mRNA; actives raise or lower the signal. A digest of the protocol: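 HepG2, cis reporter units, 24 h exposure. Reporter mRNA: RT-PCR → FAM labelling → HpaI → CE fluorescence. Bidirectional fit vs DMSO.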

Experiment [17] concerns the target Transcription factor Sp1 (Homo sapiens) (UniProt P08047). Kind of experiment: ATG_Sp1_CIS: Attagene CIS-FACTORIAL HepG2 Assay for human Specificity Protein 1 (Sp1) (AID 2282961). Particulars: HepG2 Sp1 cis-reporter transcription, actives raise or lower the signal. A digest of the protocol: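 Liver-derived HepG2 cells, cis-element reporter library, 24 h treatment; RNA isolated, cDNA amplified with reporter-specific primers, FAM-labeled fragments sized on capillary analyzer. DMSO baseline, bidirectional curve fit.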

Experiment [18] is described as follows: ATG_SREBP_CIS: Attagene CIS-FACTORIAL HepG2 Assay for human Sterol Regulatory Element Binding (SREBP) (AID 2282962). To be noted: HepG2 Attagene cis-factorial SREBP reporter, mRNA; actives raise or lower the signal. A digest of the protocol:
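Endogenous SREBP activity read as cis-element-driven reporter transcript in transiently transfected HepG2, 24 h post-dosing; quantified via RT-PCR plus capillary electrophoresis of fluorescent fragments. Gain or loss of signal fitted relative to DMSO baseline.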

Experiment [19] deals with Signal transducer and activator of transcription 3 (Homo sapiens) (UniProt P40763). Kind of experiment: ATG_STAT3_CIS: Attagene CIS-FACTORIAL HepG2 Assay for human Signal Transducer and Activator of Transcription 3 (STAT3) (AID 2282963). To be noted: HepG2, Attagene cis-factorial STAT3 reporter transcription; actives raise or lower the signal. A digest of the protocol: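 Cis-factorial format: endogenous transcription factors in HepG2 drive transfected reporter units. After 24 h treatment, reporter RNA was reverse-transcribed, amplified, FAM-labelled and HpaI-digested before CE analysis; activity scored in both directions against DMSO.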

A short description of experiment [20]: ATG_TA_CIS: Attagene CIS-FACTORIAL HepG2 Assay for human TA Basal Promoter (AID 2282964). To be noted: HepG2 Attagene CIS-factorial TA basal promoter reporter; actives raise or lower the signal. A digest of the protocol: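 Transient MRTU transfection of HepG2 preceded 24 h compound exposure. Reporter mRNA levels were then read by RT-PCR with capillary electrophoresis, and this background-control endpoint was fitted bidirectionally to DMSO.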

The values that follow come from PubChem BioAssay (EPA / NIEHS).

“And” between values parts separate entries of the source, which are not always exact repeats. Identical values can stand only once. Some compounds were tested as several samples or in several runs, with calls that do not always agree. The source made the active and inactive calls. How the source made its calls: active means hit-call score of the fitted dose curve at least 0.9, where 1 is the maximum; inactive means score below 0.9.

Sequence of Bile acid receptor (Homo sapiens) (Q96RI1 whole entry, looked up): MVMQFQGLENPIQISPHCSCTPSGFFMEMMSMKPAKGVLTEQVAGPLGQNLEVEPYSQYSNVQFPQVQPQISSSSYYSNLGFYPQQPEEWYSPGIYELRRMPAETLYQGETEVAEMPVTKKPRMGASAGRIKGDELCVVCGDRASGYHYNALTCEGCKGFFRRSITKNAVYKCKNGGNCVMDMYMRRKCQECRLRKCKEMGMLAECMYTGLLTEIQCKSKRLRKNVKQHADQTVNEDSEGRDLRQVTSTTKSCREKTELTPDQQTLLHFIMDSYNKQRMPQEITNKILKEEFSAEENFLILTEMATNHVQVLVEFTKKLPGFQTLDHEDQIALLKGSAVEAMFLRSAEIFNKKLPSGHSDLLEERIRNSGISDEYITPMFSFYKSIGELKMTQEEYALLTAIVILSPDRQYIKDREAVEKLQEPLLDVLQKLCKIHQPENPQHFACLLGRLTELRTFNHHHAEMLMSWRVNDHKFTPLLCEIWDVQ
Sequence of Paired box protein Pax-6 (Homo sapiens) (P26367 whole entry, looked up): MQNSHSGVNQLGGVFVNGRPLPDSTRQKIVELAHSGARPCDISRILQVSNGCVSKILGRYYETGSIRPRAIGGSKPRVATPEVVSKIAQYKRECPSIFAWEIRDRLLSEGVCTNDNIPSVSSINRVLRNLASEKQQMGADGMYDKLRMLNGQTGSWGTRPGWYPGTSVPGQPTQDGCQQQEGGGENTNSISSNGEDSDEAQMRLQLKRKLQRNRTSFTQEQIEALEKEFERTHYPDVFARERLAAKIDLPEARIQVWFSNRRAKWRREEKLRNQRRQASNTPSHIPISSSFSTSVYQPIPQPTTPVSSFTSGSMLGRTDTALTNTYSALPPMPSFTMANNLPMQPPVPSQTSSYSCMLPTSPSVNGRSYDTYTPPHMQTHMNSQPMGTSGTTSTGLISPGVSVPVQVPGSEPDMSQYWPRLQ
Sequence of Hypoxia-inducible factor 1-alpha (Homo sapiens) (Q16665 whole entry, looked up): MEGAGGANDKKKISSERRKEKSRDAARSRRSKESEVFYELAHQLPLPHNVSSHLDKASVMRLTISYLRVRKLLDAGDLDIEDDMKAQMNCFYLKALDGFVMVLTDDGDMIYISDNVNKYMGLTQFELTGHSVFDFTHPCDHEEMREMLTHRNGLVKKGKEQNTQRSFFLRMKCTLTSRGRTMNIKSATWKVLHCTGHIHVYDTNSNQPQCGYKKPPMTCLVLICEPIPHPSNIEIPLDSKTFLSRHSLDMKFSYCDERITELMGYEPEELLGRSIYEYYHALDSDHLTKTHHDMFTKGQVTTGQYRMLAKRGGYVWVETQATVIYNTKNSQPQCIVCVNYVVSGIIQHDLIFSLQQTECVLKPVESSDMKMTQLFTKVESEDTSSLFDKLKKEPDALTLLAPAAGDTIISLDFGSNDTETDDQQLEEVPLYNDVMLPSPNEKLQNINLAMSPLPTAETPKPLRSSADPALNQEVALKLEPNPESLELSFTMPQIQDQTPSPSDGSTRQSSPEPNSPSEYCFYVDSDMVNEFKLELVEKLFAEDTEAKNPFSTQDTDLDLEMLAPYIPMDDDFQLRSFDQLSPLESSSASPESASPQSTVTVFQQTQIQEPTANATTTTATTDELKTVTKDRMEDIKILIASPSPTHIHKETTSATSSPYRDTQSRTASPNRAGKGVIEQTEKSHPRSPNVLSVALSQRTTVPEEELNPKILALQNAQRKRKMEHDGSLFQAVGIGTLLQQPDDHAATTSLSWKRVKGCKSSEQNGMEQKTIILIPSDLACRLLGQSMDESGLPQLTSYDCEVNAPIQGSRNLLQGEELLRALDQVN
Sequence of Heat shock factor protein 1 (Homo sapiens) (Q00613 whole entry, looked up): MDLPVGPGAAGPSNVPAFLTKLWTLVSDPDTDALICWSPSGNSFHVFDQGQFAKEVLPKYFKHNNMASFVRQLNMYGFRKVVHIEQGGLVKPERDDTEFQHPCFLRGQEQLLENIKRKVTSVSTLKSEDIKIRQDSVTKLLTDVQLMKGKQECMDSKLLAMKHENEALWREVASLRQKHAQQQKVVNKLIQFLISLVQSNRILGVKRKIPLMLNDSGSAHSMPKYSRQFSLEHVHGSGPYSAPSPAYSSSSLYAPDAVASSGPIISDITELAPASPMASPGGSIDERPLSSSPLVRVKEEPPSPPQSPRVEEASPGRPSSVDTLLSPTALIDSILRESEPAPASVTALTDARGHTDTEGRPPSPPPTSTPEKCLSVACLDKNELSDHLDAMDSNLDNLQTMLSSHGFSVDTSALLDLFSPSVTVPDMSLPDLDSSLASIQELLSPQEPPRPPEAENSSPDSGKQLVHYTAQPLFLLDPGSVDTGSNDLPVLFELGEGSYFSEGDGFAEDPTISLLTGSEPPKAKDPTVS
Sequence of Transcription factor Sp1 (Homo sapiens) (P08047 whole entry, looked up, the tested form may be a part): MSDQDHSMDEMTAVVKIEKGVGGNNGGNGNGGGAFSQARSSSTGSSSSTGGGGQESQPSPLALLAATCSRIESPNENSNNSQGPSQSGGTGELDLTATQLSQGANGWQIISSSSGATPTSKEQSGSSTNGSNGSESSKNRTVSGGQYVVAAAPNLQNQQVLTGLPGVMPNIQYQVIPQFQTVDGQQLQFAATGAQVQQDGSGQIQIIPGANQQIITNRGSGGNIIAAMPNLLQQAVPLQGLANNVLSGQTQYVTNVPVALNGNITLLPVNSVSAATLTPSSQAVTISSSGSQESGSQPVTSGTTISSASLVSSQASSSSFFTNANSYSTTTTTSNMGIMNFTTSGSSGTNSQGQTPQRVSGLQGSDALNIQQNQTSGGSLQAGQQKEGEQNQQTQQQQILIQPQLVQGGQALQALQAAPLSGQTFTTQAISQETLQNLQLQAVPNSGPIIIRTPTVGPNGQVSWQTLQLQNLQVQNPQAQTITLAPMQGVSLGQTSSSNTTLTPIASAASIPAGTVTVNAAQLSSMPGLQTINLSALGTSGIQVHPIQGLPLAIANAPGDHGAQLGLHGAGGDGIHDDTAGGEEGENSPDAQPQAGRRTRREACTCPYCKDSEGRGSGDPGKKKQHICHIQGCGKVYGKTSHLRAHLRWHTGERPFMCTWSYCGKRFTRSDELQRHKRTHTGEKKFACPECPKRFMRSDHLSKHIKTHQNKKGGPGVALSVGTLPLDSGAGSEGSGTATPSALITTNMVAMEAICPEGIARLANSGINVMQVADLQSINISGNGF
Sequence of Signal transducer and activator of transcription 3 (Homo sapiens) (P40763 whole entry, looked up): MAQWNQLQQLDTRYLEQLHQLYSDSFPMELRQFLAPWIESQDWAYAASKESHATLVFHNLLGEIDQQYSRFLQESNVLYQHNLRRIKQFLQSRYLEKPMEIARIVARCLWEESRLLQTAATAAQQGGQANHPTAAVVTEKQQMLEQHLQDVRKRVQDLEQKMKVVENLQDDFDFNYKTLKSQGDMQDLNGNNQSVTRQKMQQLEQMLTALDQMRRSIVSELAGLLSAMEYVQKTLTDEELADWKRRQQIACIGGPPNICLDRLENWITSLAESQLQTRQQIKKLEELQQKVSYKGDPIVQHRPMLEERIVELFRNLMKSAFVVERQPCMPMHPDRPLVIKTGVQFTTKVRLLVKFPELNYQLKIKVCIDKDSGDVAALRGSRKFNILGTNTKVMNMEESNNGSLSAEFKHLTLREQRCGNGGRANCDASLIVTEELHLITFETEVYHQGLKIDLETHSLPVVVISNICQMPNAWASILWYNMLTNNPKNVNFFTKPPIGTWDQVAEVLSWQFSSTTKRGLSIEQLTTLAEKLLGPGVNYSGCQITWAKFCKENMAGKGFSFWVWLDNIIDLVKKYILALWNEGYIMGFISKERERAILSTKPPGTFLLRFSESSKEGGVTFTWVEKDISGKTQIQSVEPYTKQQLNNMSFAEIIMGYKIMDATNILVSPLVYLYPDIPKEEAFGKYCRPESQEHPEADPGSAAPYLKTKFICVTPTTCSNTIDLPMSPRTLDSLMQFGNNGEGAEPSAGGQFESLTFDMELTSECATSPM
Sequence of Hepatocyte nuclear factor 6 (Homo sapiens) (Q9UBC0 whole entry, looked up, the tested form may be a part): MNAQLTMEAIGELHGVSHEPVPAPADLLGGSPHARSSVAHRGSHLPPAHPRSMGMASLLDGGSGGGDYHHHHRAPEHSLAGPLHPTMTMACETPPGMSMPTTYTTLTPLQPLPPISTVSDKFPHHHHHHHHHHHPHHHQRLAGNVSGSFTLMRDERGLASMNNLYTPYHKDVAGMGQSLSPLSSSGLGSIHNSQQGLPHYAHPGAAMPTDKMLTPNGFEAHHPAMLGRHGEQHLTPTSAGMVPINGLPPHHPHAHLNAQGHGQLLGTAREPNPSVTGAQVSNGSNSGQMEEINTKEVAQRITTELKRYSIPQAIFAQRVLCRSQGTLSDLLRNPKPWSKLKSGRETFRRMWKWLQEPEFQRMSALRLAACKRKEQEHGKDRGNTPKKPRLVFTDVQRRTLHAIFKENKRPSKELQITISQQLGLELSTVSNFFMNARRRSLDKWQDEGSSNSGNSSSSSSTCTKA

The AC50 is the concentration giving half of the maximal activity seen. Take `CC(=O)NC1(c2cccc(F)c2)CCN(CC[C@@]2(c3ccc(Cl)c(Cl)c3)CN(c3ccccc3)C(=O)CO2)CC1`: the AC50 was 50.7 µM (active) in [1]; 8.61 µM (active) in experiment [7]; 51.6 µM (active) in [9]; 45.5 µM (active) in [10]; 56.2 µM (active) in experiment [11]; 26 µM (active) in experiment [12]. Besides, the AC50 in [13] is 1.42 µM (active); in [14] it was 55.6 µM (active); in experiment [15] it was 50.2 µM (active); in experiment [16], 55.9 µM (active); in [17] it was 44.4 µM (active); in [18], 8.79 µM (active). Moreover, the AC50 in [20] is 16.8 µM (active). For the same compound, the compound was called inactive in experiment [2], in experiment [3], in experiment [4], in experiment [5], in [6] and in experiment [8]. Also, in experiment [19], the outcome was inactive.
With `OC1CCC(C2CCCCC2)CC1` (stereo unspecified), the AC50 in experiment [1] was 70.6 µM (active); in experiment [2], 100 µM (active); in [4], 73.8 µM (active) and 81.2 µM (active); in experiment [7] it was 100 µM (active); in experiment [8], 154 µM (active); in experiment [10], 121 µM (active) and 128 µM (active). The AC50 in [12] was 127 µM (active); in [13], 26.7 µM (active) and 25.6 µM (active) and 28.6 µM (active). For the same compound, the result in experiment [1], in [2], in experiment [3], in [4], in [5] and in experiment [7] was inactive. Also, the outcome in experiment [8], in [9], in experiment [10], in experiment [12], in experiment [13] and in [14] was inactive. In addition, the outcome in experiment [15], in experiment [16], in experiment [17], in experiment [18], in experiment [19] and in experiment [20] was inactive.
